Bioassay records from PubChem BioAssay.
PHOSPHO1 inh = inhibitors of human PHOSPHO1 phosphatase | Q8TCT1 | recombinant PHOSPHO1, absorbance phosphatase assay | inhibition, % at 13.3 µM | 290,000 tested, 1.1% active | AID 1565; in the data active = inhibition above about 60%
Target sequence (Q8TCT1 whole entry, looked up): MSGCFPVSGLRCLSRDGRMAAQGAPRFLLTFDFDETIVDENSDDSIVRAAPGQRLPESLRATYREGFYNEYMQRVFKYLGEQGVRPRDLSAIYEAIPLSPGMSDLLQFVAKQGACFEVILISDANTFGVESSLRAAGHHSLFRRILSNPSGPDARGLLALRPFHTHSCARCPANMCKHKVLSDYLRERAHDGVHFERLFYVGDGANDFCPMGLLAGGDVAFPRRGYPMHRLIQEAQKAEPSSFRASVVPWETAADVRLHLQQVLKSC
ALR H2O2 inh = blocks human ALR sulfhydryl oxidase activity. inhibition, % (test concentration not listed). purified ALR, DTT oxidation, H2O2 HRP-luminol luminescence. AID 485317. 290,000 tested, 3.8% active;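 active = mean replicate inhibition above about 79%, with every replicate also reaching it, limit read from the data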
Target sequence (P55789 whole entry, looked up): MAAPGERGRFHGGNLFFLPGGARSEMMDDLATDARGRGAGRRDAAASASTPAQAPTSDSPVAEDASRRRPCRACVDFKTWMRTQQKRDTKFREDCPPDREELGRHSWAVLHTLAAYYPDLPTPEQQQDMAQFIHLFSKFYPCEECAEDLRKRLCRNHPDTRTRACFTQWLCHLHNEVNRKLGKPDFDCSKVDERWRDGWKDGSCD
M18AAP inhibitor = blocks P. falciparum M18 aspartyl aminopeptidase. AID 1822. inhibition, % at 7.35 µM. recombinant PfM18AAP, H-Glu-NHMec fluorogenic cleavage. 290,000 tested, 1.2% active;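 active = inhibition above the campaign mean inhibition over all tested compounds plus 3 SD, cut at about 28% in these data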
Cardio protect = myocardial damage modulation in H9c2 cells; H9c2 cardiomyocytes, H2O2 injury protection, ATPLite, 2 h; protection from H2O2 cell death, % at 20 µM; 360,000 tested, 0.63% active; AID 588492;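 active = compounds giving at least 50% protection of heart cells from peroxide-induced death in the single-dose screen, raw or plate-pattern-corrected value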
PfGluPho inh = PfG6PD (Plasmodium falciparum) enzyme inhibition | PfGluPho enzyme, NADPH resazurin-diaphorase fluorescence | inhibition, % at 20 µM | 350,000 tested, 0.78% active | AID 504690;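 active = inhibition reaching at least a set limit at 20 µM in the primary screen, cut at about 59% in these data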
Large screens that a line does not name were inactive. Only some compounds are listed: those with a hit (about 5.6% of all), similar ones and a draw of the others.

CCOC(=O)N1CCN(C(=O)CSc2nnc3[nH]c(=O)c(C)c(C)n23)CC1	none (no result: PHOSPHO1 inh, M18AAP inhibitor)
CC(=O)c1ccc(-n2c(-c3cc(-c4ccco4)[nH]n3)n[nH]c2=S)cc1	PHOSPHO1 inh 97, ALR H2O2 inh inconclusive
COc1cc(-c2nc3cnccn3c2NC(C)(C)CC(C)(C)C)ccc1O	ALR H2O2 inh 99
COc1ccccc1NC(=O)COc1cccc2c1CCNC2=O	Cardio protect 64 (no result: PHOSPHO1 inh, ALR H2O2 inh, M18AAP inhibitor)
COc1ccc(NC(=O)C2C(=O)N(C)C3(C)CC2c2ccccc2O3)cc1 (stereo not given)	none
Oc1cccc(O)c1O	ALR H2O2 inh 83.1 (no result: PHOSPHO1 inh, M18AAP inhibitor, Cardio protect, PfGluPho inh)
Cc1cn([C@H]2C[C@H](O)[C@@H](CNC(=O)[C@H](N)C3CC3)O2)c(=O)[nH]c1=O	none (no result: PHOSPHO1 inh, ALR H2O2 inh, M18AAP inhibitor)
C=C(C)c1cccc(C(C)(C)NC(=O)NCc2cccnc2)c1	none
O=C(O)CN1C(=O)C(=O)N(Cc2ccc(Cl)cc2Cl)C1=O	none
O=C(O)CCCN1C(=O)/C(=C\c2ccco2)SC1=S	none (no result: ALR H2O2 inh)
CSc1ncccc1C(=O)OCC(=O)NCCc1ccccc1	none (no result: PHOSPHO1 inh, M18AAP inhibitor)
Cc1cccc(OCC(=O)N(C)CC(=O)Nc2cccc(F)c2)c1C	none (no result: PHOSPHO1 inh, M18AAP inhibitor)
CCOC(=O)CSc1n[nH]c(NC(=O)c2cccc(C(F)(F)F)c2)n1	ALR H2O2 inh 99
CC(=O)Nc1ccc(SCC(=O)Nc2ccccc2N2CCOCC2)cc1	none (no result: PHOSPHO1 inh, M18AAP inhibitor)
CCn1c(COc2ccc(C)cc2)nnc1SCc1ccc(C#N)cc1	PHOSPHO1 inh 94
CCn1c(SCC(=O)Nc2ccc3c(c2)c2ccccc2n3CC)nnc1-c1ccco1	PfGluPho inh 75.8
NCCc1nnc(SCC(=O)Nc2cccc(Cl)c2)o1	ALR H2O2 inh 99
O=C(Cc1coc2cc(O)ccc12)NNC(=O)c1cccs1	ALR H2O2 inh 99.0 (no result: PHOSPHO1 inh, M18AAP inhibitor)
O=C(Nc1ccc2snnc2c1)N1CCN(c2ccccc2)CC1	ALR H2O2 inh 99
CCOC(=O)N(O)c1ccc(C=Cc2ccccc2)cc1	none (no result: PHOSPHO1 inh, ALR H2O2 inh, M18AAP inhibitor)
CN1C(=O)/C(=C/c2cn(CC(=O)NCc3ccco3)c3ccccc23)NC1=S	ALR H2O2 inh 97 (no result: Cardio protect, PfGluPho inh)
Nc1nc(SCc2cccnc2)c2ncn(C3OC(CO)C(O)C3O)c2n1 (stereo not given)	none (no result: PHOSPHO1 inh, ALR H2O2 inh, M18AAP inhibitor)
COc1ccc(N2CCN(C(=O)[C@H](Cc3c[nH]c4ccccc34)NC(C)=O)CC2)cc1	ALR H2O2 inh 98
CCOC(=O)C(C(=O)OCC)c1cc(Br)c2noc3c2c1C(=O)c1ccccc1-3	PfGluPho inh 84 (no result: ALR H2O2 inh)
O=C(CNC(=O)c1ccco1)OCc1cccc(Cl)c1	none
O=C(NNC(=O)C(c1ccccc1)c1ccccc1)c1ccccn1	Cardio protect 51
CC(=O)c1ccc(OCC(=O)N2CCCC(Nc3ccc(C)c(C)c3)C2)cc1 (stereo not given)	ALR H2O2 inh 85
O=C(CCc1nc2ccccc2c(=O)[nH]1)Nc1ccc(Cl)c(Cl)c1	Cardio protect 60 (no result: ALR H2O2 inh)
S=c1[nH]nc(-c2ccncc2)n1CC1CCCO1 (stereo not given)	ALR H2O2 inh 93
O=C(O)C1=CC(=C(c2ccc(O)c(C(=O)O)c2)c2ccc(O)c(C(=O)O)c2)C=CC1=O	ALR H2O2 inh 97 (no result: PHOSPHO1 inh, M18AAP inhibitor, Cardio protect, PfGluPho inh)
Cc1ccc(CNC(=S)Nc2ccc(NS(=O)(=O)c3ccc(C)cc3)cc2)cc1	none
CC(OC(=O)Cn1[nH]c(=O)c2ccccc2c1=O)C(=O)NC1(C#N)CCCCC1 (stereo not given)	Cardio protect 70 (no result: PHOSPHO1 inh, M18AAP inhibitor)
COc1ccccc1-n1c(SCC(=O)NC2CC2)nc2ccccc2c1=O	none (no result: PHOSPHO1 inh, M18AAP inhibitor)
O=C(C1CCCO1)N1CCN(S(=O)(=O)c2cc(C(F)(F)F)ccc2Cl)CC1 (stereo not given)	none (no result: PHOSPHO1 inh, ALR H2O2 inh, M18AAP inhibitor)
COc1cc(N=Nc2ccc3ccccc3c2)ccc1O	none (no result: ALR H2O2 inh)
S=c1[nH]nc(-c2cccs2)n1Cc1ccccc1	none (no result: ALR H2O2 inh)
O=C(COC(=O)c1cc(=O)[nH]c2ccccc12)NCc1ccc(Cl)cc1	none (no result: PHOSPHO1 inh, M18AAP inhibitor)
COc1ccc2c(c1)c1ncn(CCc3ccccc3)c(=O)c1n2C	ALR H2O2 inh 90.8
Cc1ccc(-c2nn3c(-c4ccco4)nnc3c3ccccc23)cc1S(=O)(=O)NCC1CCCO1 (stereo not given)	Cardio protect 54.7
CCN(CC(=O)Nc1c(F)cccc1F)C(=O)c1ccc(=O)n(Cc2ccccc2)n1	none
Cc1ccc(Oc2ccccc2NC(=O)C2=COCCO2)cc1	none (no result: PHOSPHO1 inh, ALR H2O2 inh, M18AAP inhibitor)
O=C(CSc1nnc(CNC(=O)c2c(F)cccc2F)o1)Nc1ccc2c(c1)OCCO2	ALR H2O2 inh 98
COc1ccc(S(=O)(=O)N2CCN(C(=O)c3ccccc3Cc3ccccc3)CC2)cc1OC	none (no result: PHOSPHO1 inh, ALR H2O2 inh, M18AAP inhibitor)
CCCn1c(N)c(NCCN2CCOCC2)c(=O)[nH]c1=O	ALR H2O2 inh 99.4
Cc1snc2sc(C(=O)c3ccc(Br)cc3)c(N)c12	PHOSPHO1 inh 86
CC(=NO)C1CCC2C3CCC4CC(=NO)CCC4(C)C3C(C)(O)CC12C (stereo not given)	Cardio protect 60 (no result: PHOSPHO1 inh, ALR H2O2 inh, M18AAP inhibitor)
